The values below come from PubChem BioAssay.

Results filed as inconclusive are left out. The source made the active and inactive calls. Unless noted, the limit is not given here; nearly all actives have AC50 up to about 26 µM.

Test [1] can be described thus: growth inhibition of DIPG glioma cells, dose response, cell-based, SU-DIPG-XVII, MIPE5.0, CellTiter-Glo, qHTS (AID 1347060).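 As to AC50: cells exposed to compound for 48 hours before viability readout.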 The settings on record: SU-DIPG-XVII viability, CellTiter-Glo ATP luminescence.
Test [2] can be described thus: growth inhibition of DIPG glioma cells, dose response, cell-based, SU-DIPG-XIII, MIPE4.0, CellTiter-Glo, qHTS (AID 1347061; cut-off not given, nearly all actives have AC50 up to about 37 µM;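 also: cells exposed to compound for 48 hours before readout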). The settings on record: SU-DIPG-XIII viability, CellTiter-Glo ATP luminescence. (In general: Cellular ATP, detected with luciferase, serves as a proxy for viable cell number.)
A short description of test [3]: growth inhibition of DIPG glioma cells, dose response, cell-based, JHH-DIPG-1, MIPE4.0, CellTiter-Glo, qHTS (AID 1347062; cut-off not given, nearly all actives have AC50 up to about 27 µM;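 as to AC50: cells exposed to compound for two days before readout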). The settings on record: JHH-DIPG-1 viability, CellTiter-Glo ATP luminescence.
Test [4] can be described thus: growth inhibition of DIPG glioma cells, dose response, cell-based, SU-DIPG-IV, MIPE4.0, CellTiter-Glo, qHTS (AID 1347063; cut-off not given, nearly all actives have AC50 up to about 30 µM;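 also: compound exposure lasted 48 hours before the viability readout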). The settings on record: SU-DIPG-IV viability, CellTiter-Glo ATP luminescence.
Test [5] in a line: SU-DIPG-VI glioma cell viability, MIPE4.0 library, CellTiter-Glo luminescence, qHTS (AID 1347066; cut-off not given, nearly all actives have AC50 up to about 30 µM;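 also: cells exposed to compound for 48 hours before readout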). The settings on record: CellTiter-Glo ATP luminescence.
Test [6] can be described thus: JHH-DIPG-1 glioma cell viability, MIPE5.0 library, CellTiter-Glo luminescence, qHTS (AID 1347067).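 Also: cells exposed to compound for 48 hours before readout.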 The settings on record: JHH-DIPG-1 glioma viability, CellTiter-Glo ATP luminescence.
The nature of test [7]: SU-DIPG-XXV glioma cell viability, MIPE5.0 library, qHTS (AID 1347068; cut-off not given, nearly all actives have IC50 up to about 30 µM;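 as to IC50: cells exposed to compound for 48 hours before viability readout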). In general terms: qHTS replaces the single test concentration by a dilution series.
A short description of test [8]: sensitizers of A549 cells to miR-34 induction, primary screen, imaging, A549 dox-inducible miR-34, nuclei and caspase counts (AID 1347080;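 active = compounds whose cell count with miR-34 switched on is under 0.7 times the count with it off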). The settings on record: A549 miR-34 inducible, Hoechst nuclei count, 48 h.
A short description of test [9]: modifiers of HSF1 nuclear foci, imaging, Selleck Cancer Library (AID 1347162; in the data active = plate-normalised HSF1 focus index below about 0.46). The settings on record: human cells, at 10 µM; SSMD: measured here: HSF1 foci SSMD mean; cell count: measured here: cell number; plate-normalised HSF1 focus index: stronger effect = lower value.
A short description of test [10]: growth inhibition of DIPG glioma cells, dose response, cell-based, SU-DIPG-XIII, MIPE5.0, CellTiter-Glo, qHTS (AID 1347064; cut-off not given, nearly all actives have AC50 up to about 23 µM;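 as to AC50: cells exposed to compound for 48 hours before the viability read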). The settings on record: SU-DIPG-XIII viability, CellTiter-Glo ATP luminescence.
The nature of test [11]: viability loss in pontine glioma line – cell-based, SU-DIPG-XXV, MIPE5.0, CellTiter-Glo, qHTS, dose response (AID 1347065).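 Also: cells exposed to compound for 48 hours before ATP readout.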 The settings on record: CellTiter-Glo ATP luminescence.
Test [12] in a line: survival rescue of mitochondrial mutant cells in low glucose, primary screen, MELAS cybrids, Rieske KO mouse fibroblasts, CellTiter-Glo (AID 1508586;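 active = mean z-score across replicates of 1.96 or higher in either the MELAS or the Rieske mutant cell line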;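 also: z relative to plate mean and SD of compound and empty wells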).
Setting [13] is: stronger effect = lower value, cell number ratio, induced over uninduced.
Where [14] appears, read: measured here: relative caspase fold change +Dox/-Dox.
[15] abbreviates: measured here: total cells with miR-34 induction, stronger effect = lower value.
Where [16] appears, read: measured here: total cells without miR-34 induction.
[17] abbreviates: MELAS cybrid survival, CellTiter-Glo 48 h, stronger effect = higher value.
[18] abbreviates: Rieske KO mouse fibroblast survival, CellTiter-Glo 72 h.

In general, AC50 refers to the concentration giving half of the maximal activity seen. With `O=C(O)c1ccc(O)c2ncc(N3CCOCC3)cc12`, the call in [1], in [3] and in test [7] was inactive. Further, the AC50 was 26.4 µM (active) in test [2], 23.5 µM (active) in test [4], 26.4 µM (active) in [5] and 23.5 µM (active) in [6].

Consider `CC[C@H](CO)Nc1nc(NCc2ccccc2)c2ncn(C(C)C)c2n1`, for which the AC50 is 20.9 µM (active) in test [1], 16.6 µM (active) in test [2], 26.4 µM (active) in [3] and 20.9 µM (active) in [4]. In addition, the fold change in test [8] (setting [13]) was 0.923 (inactive); in test [8] (setting [14]), 1.07. Further, the cell count in test [8] (setting [15]) stood at 983; in [8] (setting [16]), 1060; in test [9] it was 7490. The compound also yielded an SSMD in test [9] of 1.82. Further, the plate-normalised HSF1 focus index in test [9] was 1.11 (inactive).

Consider `COc1ccccc1-c1cccc(-c2c(O)c3cc(C#N)c(Cl)cc3[nH]c2=O)c1`, for which the compound was classed as inactive in test [1], in test [2], in test [3], in test [10], in test [11] and in test [5]. The compound was classed as inactive in test [6] and in test [7].

For orientation: IC50 means the midpoint of a concentration-inhibition curve. Turning to `CN(CC(=O)N(Cc1ccc(C2CCCCC2)cc1)c1ccc(C(=O)O)c(O)c1)S(=O)(=O)c1c(F)c(F)c(F)c(F)c1F`, the AC50 in test [1] is 8.33 µM (active); in test [2] it was 11.8 µM (active); in test [3], 16.6 µM (active); in [10] it was 6.61 µM (active); in test [11], 9.34 µM (active); in [5], 3.32 µM (active). For the same compound, in [6], the AC50 is 3.72 µM (active). Besides, in test [7], the 50% inhibitory concentration (IC50) is 8.33 µM (active).

As to `C/C=C1\NC(=O)[C@H]2CSSCC/C=C\[C@H](CC(=O)N[C@H](C(C)C)C(=O)N2)OC(=O)[C@H](C(C)C)NC1=O`, the half-maximal activity concentration (AC50) in test [1] is 0.0833 µM (active); in test [2], 0.0148 µM (active); in test [3], 0.0118 µM (active); in test [4], 0.00935 µM (active); in test [11], 0.059 µM (active). Also, the IC50 in test [7] was 3.72 µM (active).

`Cn1cc(-c2ccc3ncc(Cc4ccc5ncccc5c4)n3n2)cn1`: the result in test [1], in test [2], in test [3], in test [10], in test [11] and in test [5] was inactive. Moreover, the result in test [6] and in test [7] was inactive. In addition, the figures for the fold change in [8] (setting [13]) and in [8] (setting [14]) were 0.865 (inactive) and 0.902, respectively. For the same compound, the cell count in test [8] (setting [15]) is 8680; in [8] (setting [16]) it was 10000. For the same compound, the z-score in test [12] (setting [17]) is -0.376 (inactive); in [12] (setting [18]) it was 0.544.

As to `O=C(CCCCCCC(=O)Nc1cccnc1)NO`, the AC50 in test [1] was 8.33 µM (active); in test [2], 9.35 µM (active); in test [3], 7.43 µM (active); in test [10], 5.9 µM (active); in [11], 7.42 µM (active); in test [6] it was 3.32 µM (active). This compound also showed an SSMD in [9] of 1.14. Also, the cell count in test [9] came to 7080. For the same compound, the plate-normalised HSF1 focus index in test [9] is 1.07 (inactive).

Turning to `CCc1cccc(CC)c1NC(=O)N1Cc2[nH]nc(NC(=O)c3ccc(N4CCN(C)CC4)cc3)c2C1`, the AC50 in [1] is 0.934 µM (active); in test [2], 14.8 µM (active); in test [10], 2.09 µM (active); in test [11] it was 0.661 µM (active). Further, the result in test [3] and in test [5] was inactive. Besides, the fold change in test [8] (setting [13]) was 1 (inactive); in test [8] (setting [14]) it was 0.697. Further, the cell count stood at 2360 in test [8] (setting [15]) and 2350 in test [8] (setting [16]). Moreover, the z-score in test [12] (setting [17]) was -0.115 (inactive); in test [12] (setting [18]), -0.878.
